The source made the active and inactive calls. The calls were made as follows: active = hit-call score of the fitted dose curve at least 0.9, where 1 is the maximum; inactive = score below 0.9.

Experimental findings from PubChem BioAssay (EPA / NIEHS) are described below.

Common to all, as to conditions: mRNA level, 48 h; actives raise or lower the signal
Read-out in assay [1]: Alkaline Phosphatase, Placental (ALPP) gene, ALPP (gene 250)
In words: LTEA_HepaRG_ALPP: Life Technologies and Expression Analysis (LTEA) Assay for Alkaline Phosphatase, Placental (ALPP) gene using HepaRG (AID 2283468). The procedure, abridged: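 Using human liver HepaRG cells, chemicals are tested in duplicate over 48 h at half-log concentrations topping at 100 uM; phenobarbital 1 mM serves as induction control. ALPP mRNA change by qRT-PCR, bidirectional fit against vehicle.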

Read-out in assay [2]: Bcl-2 (BAD) gene, BAD (gene 572)
In words: LTEA_HepaRG_BAD: Life Technologies and Expression Analysis (LTEA) Assay for Bcl-2 (BAD) gene using HepaRG (AID 2283469). The gist of the method: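 BAD transcript change, measured by qRT-PCR against three housekeeping genes and fitted in both directions relative to 0.5% DMSO, after 48 h chemical treatment of human HepaRG liver cells at concentrations up to 100 uM.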

Read-out in assay [3]: Bcl-2 (BAX) gene, BAX (gene 581)
In words: LTEA_HepaRG_BAX: Life Technologies and Expression Analysis (LTEA) Assay for Bcl-2 (BAX) gene using HepaRG (AID 2283470). The procedure, abridged:
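Differentiated HepaRG cells exposed 48 h in serum-free induction medium, eight half-log concentrations from 100 uM, in duplicate, 0.5% DMSO vehicle. BAX mRNA by TaqMan qRT-PCR, normalised to ACTB, GAPDH and POLR2A.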

Read-out in assay [4]: adenosine kinase (ADK) gene, ADK (gene 132)
In words: LTEA_HepaRG_ADK: Life Technologies and Expression Analysis (LTEA) Assay for adenosine kinase (ADK) gene using HepaRG (AID 2283471). The gist of the method: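 Read-out is ADK transcript level measured by qRT-PCR and normalised to three housekeeping genes. Cells are human HepaRG, dosed for 48 h at up to 100 uM in 0.5% DMSO. Gain or loss of signal is fitted against DMSO controls.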

Read-out in assay [5]: Alpha-fetoprotein (AFP) gene, AFP (gene 174)
The assay is described as follows: LTEA_HepaRG_AFP: Life Technologies and Expression Analysis (LTEA) Assay for Alpha-fetoprotein (AFP) gene using HepaRG (AID 2283472). The gist of the method:
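Differentiated human HepaRG cells exposed 48 h in serum-free induction medium, 8-point half-log series from 100 uM in 0.5% DMSO, duplicate. AFP mRNA by qRT-PCR, normalized to ACTB, GAPDH, POLR2A; bidirectional fit vs DMSO.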

Read-out in assay [6]: BCL2L11 (gene 10018)
The assay is described as follows: LTEA_HepaRG_BCL2L11: Life Technologies and Expression Analysis (LTEA) Assay for Bcl-2 (BCL2L11) gene using HepaRG (AID 2283473). The gist of the method:
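Human hepatic HepaRG cultures are treated 48 h with test chemicals (maximum 100 uM, 0.5% DMSO vehicle). Expression of BCL2L11 is measured by qRT-PCR against ACTB, GAPDH and POLR2A, with activity in either direction scored relative to vehicle.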

Read-out in assay [7]: Apolipoprotein A-V (APOA5) gene, APOA5 (gene 116519)
The assay is described as follows: LTEA_HepaRG_APOA5: Life Technologies and Expression Analysis (LTEA) Assay for Apolipoprotein A-V (APOA5) gene using HepaRG (AID 2283474). The gist of the method:
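Concentration-response of APOA5 expression in HepaRG: eight half-log doses to 100 uM, 48 h, qRT-PCR normalized to ACTB/GAPDH/POLR2A, bidirectional fitting with 0.5% DMSO as baseline.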

Read-out in assay [8]: Apoptosis regulator Bcl-2 (Homo sapiens) (UniProt P10415)
In words: LTEA_HepaRG_BCL2: Life Technologies and Expression Analysis (LTEA) Assay for Bcl-2 gene using HepaRG (AID 2283475). The procedure, abridged:
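Differentiated human HepaRG cells in serum-free induction medium exposed 48 h, in duplicate, to 8-point half-log series from 100 uM in 0.5% DMSO. BCL2 mRNA by qRT-PCR (TaqMan/Fluidigm), normalized to ACTB, GAPDH, POLR2A; bidirectional fit against DMSO.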

Read-out in assay [9]: Caspase-3 (Homo sapiens) (UniProt P42574)
In words: LTEA_HepaRG_CASP3: Life Technologies and Expression Analysis (LTEA) Assay for cysteine-aspartic acid protease (CASP3) using HepaRG (AID 2283477). The gist of the method: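 Transcript-level assay: CASP3 mRNA in human HepaRG after 48 h treatment, eight half-log concentrations from 100 uM in 0.5% DMSO, quantified by qRT-PCR.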

Read-out in assay [10]: Cytochrome P450 (CYP24A1), CYP24A1 (gene 1591)
The assay is described as follows: LTEA_HepaRG_CYP24A1: Life Technologies and Expression Analysis (LTEA) Assay for Cytochrome P450 (CYP24A1) using HepaRG (AID 2283478). The procedure, abridged:
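Gene expression of CYP24A1 by TaqMan qRT-PCR in HepaRG after 48 h treatment, highest concentration 100 uM; activity fitted in both directions relative to DMSO vehicle.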

Read-out in assay [11]: Cytochrome P450 (CYP1A2), CYP1A2 (gene 1544)
In words: LTEA_HepaRG_CYP1A2: Life Technologies and Expression Analysis (LTEA) Assay for Cytochrome P450 (CYP1A2) using HepaRG (AID 2283479). The gist of the method:
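In duplicate wells, HepaRG cultures maintained in 0.5% DMSO were treated 48 h across an 8-point, half-log series topping at 100 uM; phenobarbital (1 mM) served as induction control. Expression was read by qRT-PCR.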

Read-out in assay [12]: cysteine-aspartic acid protease (CASP8), CASP8 (gene 841)
The assay is described as follows: LTEA_HepaRG_CASP8: Life Technologies and Expression Analysis (LTEA) Assay for cysteine-aspartic acid protease (CASP8) using HepaRG (AID 2283480). The gist of the method: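 HepaRG, 48 h exposure, duplicate wells; 8 conc, half-log from 100 uM, 0.5% DMSO. Serum-free induction medium. CASP8 mRNA by TaqMan qRT-PCR, norm. ACTB/GAPDH/POLR2A; gain/loss fitted vs DMSO.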

Read-out in assay [13]: Cytochrome P450 (CYP2B6), CYP2B6 (gene 1555)
In words: LTEA_HepaRG_CYP2B6: Life Technologies and Expression Analysis (LTEA) Assay for Cytochrome P450 (CYP2B6) using HepaRG (AID 2283481). The gist of the method: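 Human HepaRG, 48 h dosing, 0.5% DMSO vehicle, top dose 100 uM. CYP2B6 transcript by qRT-PCR, housekeeping-normalized, bidirectional curve fit.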

Read-out in assay [14]: Cytochrome P450 2C19 (Homo sapiens) (UniProt P33261)
In words: LTEA_HepaRG_CYP2C19: Life Technologies and Expression Analysis (LTEA) Assay for CYP2C19 using HepaRG (AID 2283482). The gist of the method: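 Endpoint: CYP2C19 mRNA change, bidirectional fit vs 0.5% DMSO. Cells: HepaRG, 48 h exposure, eight-point series topping at 100 uM. Quantitation: qRT-PCR normalized to ACTB, GAPDH, POLR2A.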

Read-out in assay [15]: CYP2C8 (gene 1558)
In words: LTEA_HepaRG_CYP2C8: Life Technologies and Expression Analysis (LTEA) Assay for CYP2C8 using HepaRG (AID 2283483). The gist of the method:
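CYP2C8 mRNA induction or loss, by qRT-PCR normalized to ACTB/GAPDH/POLR2A, is read in HepaRG cells after 48 h treatment. Concentrations run from 100 uM down in half-log dilutions, with 0.5% DMSO as vehicle and baseline.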

Read-out in assay [16]: CYP2C9 (gene 1559)
In words: LTEA_HepaRG_CYP2C9: Life Technologies and Expression Analysis (LTEA) Assay for CYP2C9 using HepaRG (AID 2283484). The gist of the method:
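Cells plated 48 h, switched to serum-free induction medium, then treated in duplicate for 48 h at eight concentrations (max 100 uM, 0.5% DMSO). RNA then analysed by qRT-PCR for CYP2C9; curves fitted in both directions relative to DMSO.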

Read-out in assay [17]: CYP2E1 (gene 1571)
In words: LTEA_HepaRG_CYP2E1: Life Technologies and Expression Analysis (LTEA) Assay for CYP2E1 using HepaRG (AID 2283485). The gist of the method: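 HepaRG cells, plated 48 h, then exposed 48 h in serum-free induction medium to eight half-log concentrations from 100 uM in 0.5% DMSO, duplicate. CYP2E1 mRNA by qRT-PCR, normalized to ACTB/GAPDH/POLR2A; bidirectional fit versus DMSO.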

Read-out in assay [18]: CYP4A11 (gene 1579)
In words: LTEA_HepaRG_CYP4A11: Life Technologies and Expression Analysis (LTEA) Assay for CYP4A11 using HepaRG (AID 2283486). The gist of the method: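 Human hepatic HepaRG cultures receive duplicate 48 h exposures across a concentration-response series topping at 100 uM. Expression changes in CYP4A11 are measured by qRT-PCR relative to DMSO controls.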

Read-out in assay [19]: Cytochrome P450 3A4 (Homo sapiens) (UniProt P08684)
In words: LTEA_HepaRG_CYP3A4: Life Technologies and Expression Analysis (LTEA) Assay for CYP3A4 using HepaRG (AID 2283487). The procedure, abridged: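 HepaRG, 48 h exposure, 8-pt CRC from 100 uM (half-log), 0.5% DMSO, duplicates; serum-free induction medium. Readout: CYP3A4 mRNA, qRT-PCR, ACTB/GAPDH/POLR2A normalization. Bidirectional fit vs DMSO.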

Sequence of Cytochrome P450 3A4 (Homo sapiens) (P08684 whole entry, looked up): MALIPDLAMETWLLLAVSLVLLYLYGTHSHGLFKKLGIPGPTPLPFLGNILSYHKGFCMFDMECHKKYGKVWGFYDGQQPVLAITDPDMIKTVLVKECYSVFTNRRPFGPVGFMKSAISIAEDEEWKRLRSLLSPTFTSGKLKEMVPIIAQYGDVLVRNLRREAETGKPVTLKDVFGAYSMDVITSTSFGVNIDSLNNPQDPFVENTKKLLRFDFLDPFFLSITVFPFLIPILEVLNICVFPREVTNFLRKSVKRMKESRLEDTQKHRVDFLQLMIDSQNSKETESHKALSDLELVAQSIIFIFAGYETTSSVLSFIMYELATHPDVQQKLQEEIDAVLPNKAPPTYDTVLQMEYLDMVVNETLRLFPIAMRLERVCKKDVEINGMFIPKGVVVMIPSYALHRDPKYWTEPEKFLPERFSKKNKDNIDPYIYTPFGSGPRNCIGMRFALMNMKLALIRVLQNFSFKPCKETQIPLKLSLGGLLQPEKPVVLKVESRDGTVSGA
Sequence of Cytochrome P450 2C19 (Homo sapiens) (P33261 whole entry, looked up): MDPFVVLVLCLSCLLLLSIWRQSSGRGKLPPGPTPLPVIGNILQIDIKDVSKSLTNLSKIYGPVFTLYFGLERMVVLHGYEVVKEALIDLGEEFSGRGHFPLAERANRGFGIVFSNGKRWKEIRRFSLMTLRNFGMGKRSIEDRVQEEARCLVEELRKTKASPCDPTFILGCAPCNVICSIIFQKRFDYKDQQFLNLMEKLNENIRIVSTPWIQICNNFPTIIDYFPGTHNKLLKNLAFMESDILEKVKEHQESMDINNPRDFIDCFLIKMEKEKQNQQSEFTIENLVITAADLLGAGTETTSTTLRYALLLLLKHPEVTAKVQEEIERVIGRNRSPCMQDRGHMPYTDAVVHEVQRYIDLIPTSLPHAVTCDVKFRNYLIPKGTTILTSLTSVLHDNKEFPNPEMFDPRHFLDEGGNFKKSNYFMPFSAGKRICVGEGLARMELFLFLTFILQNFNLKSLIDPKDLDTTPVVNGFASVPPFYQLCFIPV
Sequence of Caspase-3 (Homo sapiens) (P42574 whole entry, looked up): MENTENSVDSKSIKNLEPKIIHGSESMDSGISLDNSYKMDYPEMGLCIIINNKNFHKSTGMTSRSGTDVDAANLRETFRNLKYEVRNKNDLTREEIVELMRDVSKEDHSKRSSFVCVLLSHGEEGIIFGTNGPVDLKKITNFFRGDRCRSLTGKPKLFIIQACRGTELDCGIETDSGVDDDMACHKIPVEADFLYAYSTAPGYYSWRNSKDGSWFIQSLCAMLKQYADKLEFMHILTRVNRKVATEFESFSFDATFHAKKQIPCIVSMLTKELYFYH
Sequence of Apoptosis regulator Bcl-2 (Homo sapiens) (P10415 whole entry, looked up): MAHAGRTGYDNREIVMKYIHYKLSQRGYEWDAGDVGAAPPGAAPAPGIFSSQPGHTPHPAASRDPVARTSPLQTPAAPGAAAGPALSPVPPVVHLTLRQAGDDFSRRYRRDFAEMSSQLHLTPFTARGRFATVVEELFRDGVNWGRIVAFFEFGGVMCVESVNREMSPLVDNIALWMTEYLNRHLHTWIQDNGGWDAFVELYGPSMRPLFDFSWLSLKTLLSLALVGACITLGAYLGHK

`COS(=O)(=O)OC`: the compound was called inactive in assay [1], in [2], in assay [3], in assay [4], in assay [5] and in [6]. The call in [7], in [8], in [9], in [10], in [12] and in assay [13] was inactive. Moreover, the call in assay [14], in [15], in assay [16], in assay [17], in [18] and in assay [19] was inactive. Besides, the half-maximal activity concentration (AC50) in [11] was 31 µM (active).
On to `Cc1ccccc1[N+](=O)[O-]`, for which the call in [1], in assay [2], in assay [3], in [4], in assay [5] and in assay [6] was inactive. In addition, the result in assay [7], in [8], in assay [9], in [10], in assay [11] and in assay [12] was inactive. Besides, the compound was classed as inactive in assay [14], in assay [15], in [16], in [17], in assay [18] and in assay [19]. In addition, in assay [13], the AC50 was 13.9 µM (active).
For the compound `CCOCCOC(C)=O`, the result in assay [1], in [2], in [3], in assay [4], in assay [5] and in assay [6] was inactive. Also, the call in [7], in [8], in assay [9], in [10], in assay [11] and in [12] was inactive. Also, the result in assay [14], in [15], in [16], in assay [17], in assay [18] and in [19] was inactive. The AC50 in [13] was 20.3 µM (active).
With `Nn1cnnc1`, the call in [1], in assay [2], in assay [3], in assay [4], in [5] and in assay [6] was inactive. The outcome in assay [7], in [8], in [9], in assay [10], in assay [11] and in assay [12] was inactive. For the same compound, the outcome in assay [13], in [14], in assay [15], in assay [16], in [17] and in [18] was inactive. Also, in assay [19], the result was inactive.
As for `CCC(=O)O[C@H]1CC[C@H]2[C@@H]3CCC4=CC(=O)CC[C@]4(C)[C@H]3CC[C@]12C`, the compound was called inactive in assay [1], in assay [2], in [3], in assay [4], in assay [5] and in assay [6]. Besides, the outcome in [7], in [8], in assay [9], in assay [10], in assay [11] and in [12] was inactive. The result in [15], in assay [16] and in assay [19] was inactive. The concentration at half-maximal activity (AC50) in assay [13] was 50 µM (active); in [14] it was 3.23 µM (active); in assay [17] it was 3.12 µM (active); in assay [18], 1.16 µM (active).
In the case of `C=CC(N)=O`, the outcome in assay [1], in assay [2], in assay [3], in assay [4], in assay [5] and in assay [6] was inactive. Further, the outcome in assay [7], in assay [8], in assay [9], in assay [10], in [11] and in [12] was inactive. The outcome in assay [13], in assay [15], in assay [16], in [17] and in assay [18] was inactive.
In the case of `CCCCCCCCCc1ccc(O)cc1`, the call in assay [1], in [2], in assay [3], in [4], in assay [5] and in [6] was inactive. In addition, the compound was called inactive in [7], in [8], in assay [9], in [10], in assay [11] and in [12]. For the same compound, the call in [13], in assay [14], in assay [15], in assay [16], in [17] and in assay [19] was inactive. Moreover, the AC50 in assay [18] was 33.5 µM (active).
